“And” between values parts separate entries of the source, which are not always exact repeats. Identical values can stand only once. Records with an inconclusive call do not appear. Some structures have more than one record in an assay (separate samples or runs), and their calls can disagree. The source made the active and inactive calls. The calls were made as follows, unless noted: active = hit-call score of the fitted dose curve at least 0.9, where 1 is the maximum; inconclusive = response in the unintended direction; inactive = score below 0.9.

Experiment [1] addresses Estrogen receptor (Homo sapiens) (UniProt P03372). Nature of the experiment: CCTE_Deisenroth_AIME_384WELL_LUC_Active: CCTE's 384-well Estrogen Receptor Transactivation Assay with AIME metabolic competence (ERTA luciferase; metabolism positive), Deisenroth Lab (AID 2284030). In a few lines:
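Estrogenic luciferase signal in VM7Luc4E2 cells is measured at 24 hour, after chemicals have been preconditioned 2 hours with PB/BNF-induced rat hepatic S9 in alginate. Gain of signal is fitted relative to 17beta-estradiol, across 0.002 - 200 uM.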

Experiment [2] can be described thus: CCTE_Deisenroth_AIME_384WELL_CTox_Active: Cytotoxicity Assessment (CTOX) in CCTE's 384-well Estrogen Receptor Transactivation Assay with AIME metabolic competence (metabolism positive), Deisenroth Lab (AID 2284037).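 Also: chemicals first conditioned 2 h by alginate-bound induced rat liver S9 before cells; activity means signal loss indicating cell death.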 A digest of the protocol: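 Cytotoxicity in VM7Luc4E2 breast cells, 24 hour, measured as protease-substrate fluorescence loss, after 2-hour metabolic conditioning with induced rat hepatic S9 in alginate microspheres. Concentrations 0.002 - 200 uM, 10 points, bidirectional fitting.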

Experiment [3] concerns the target Estrogen receptor (Homo sapiens) (UniProt P03372). The experiment can be described thus: CCTE_Deisenroth_AIME_384WELL_LUC_Inactive: CCTE's 384-well Estrogen Receptor Transactivation Assay without AIME metabolic competence (ERTA luciferase; metabolism negative), Deisenroth Lab (AID 2284038).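 Also: VM7Luc4E2 breast cells given medium preincubated 2 h with S9-free microspheres; hits raise estrogen receptor luciferase signal so potencies reflect agonists.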 A digest of the protocol: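 Chemicals (10-point series, 0.002 - 200 uM) were incubated 2 hours with alginate-water microsphere lids lacking S9, then the conditioned medium was transferred to VM7Luc4E2 breast cells for 24 hour. Luciferase induction was read by bioluminescence, fitted upward relative to 17beta-estradiol.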

A short description of experiment [4]: CCTE_Deisenroth_AIME_384WELL_CTox_Inactive: Cytotoxicity Assessment (CTOX) in CCTE's 384-well Estrogen Receptor Transactivation Assay without AIME metabolic competence (metabolism negative), Deisenroth Lab (AID 2284039).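 Also: cell viability via live-cell protease substrate cleaved to fluorescent probe; cells exposed 24 h to medium preincubated 2 h with alginate-water beads without S9; loss of fluorescence signal means loss of viability.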 In a few lines: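 VM7Luc4E2 cells, metabolism-negative arm: test chemicals (0.002–200 uM, 10 points) pre-incubated 2 h with alginate-water microspheres, then medium transferred to cells for 24 h. Viability read as protease-substrate cleavage to fluorescent probe; loss-of-signal, bidirectional fitting.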

Experiment [5] has as its target Estrogen receptor (Homo sapiens) (UniProt P03372). Nature of the experiment: CCTE_Deisenroth_AIME_384WELL_LUC_Shift: CCTE's 384-well Estrogen Receptor Transactivation Assay with AIME metabolic competence data shift (ERTA luciferase; difference in metabolism positive and negative), Deisenroth Lab (AID 2284041; active = hit-call score of the fitted dose curve at least 0.9, where 1 is the maximum; inactive = score below 0.9;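 also: shift is response with S9 minus without S9 so positive means metabolism raised ER signal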). A digest of the protocol: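 Test chemicals (0.002–200 uM, 10-point) were pre-incubated 2 h with alginate microspheres containing phenobarbital/beta-naphthoflavone-induced male Sprague Dawley rat liver S9 or water, then medium was transferred to VM7Luc4E2 cells for 24 h luciferase readout; shift = S9-positive minus S9-negative normalized response.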

Experiment [6] can be described thus: CCTE_Shafer_MEA_acute_synchrony_index: CCTE's Neural Acute Assay for Synchrony, Shafer Lab (AID 2284027; active = hit-call score of the fitted dose curve at least 0.9, where 1 is the maximum; inactive = score below 0.9;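 also: network synchrony index of spontaneous spiking in primary rat cortical neurons on MEAs; fitted for loss of signal so actives lower synchrony relative to DMSO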). In a few lines: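 Spontaneous firing of mature rat cortical networks is captured extracellularly on microelectrode arrays at 37 C, with wells needing ≥10 active electrodes. Each compound (0.03-40 uM) is judged by the change in synchrony index from baseline over 40 min.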

Experiment [7] in a line: CCTE_Shafer_MEA_dev_firing_rate_mean: CCTE's Neural Network Formation Assay for Mean Firing Rate, Shafer Lab (AID 2284031; active = hit-call score of the fitted dose curve at least 0.9, where 1 is the maximum; inactive = score below 0.9;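 also: AUC of well mean spike rate recorded on DIV 5 7 9 and 12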;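 as to AC50: curve fitted for loss of firing so AC50 reflects decreased mean firing rate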). In a few lines: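 Developing rat cortical networks on MEA plates undergo 12-day compound exposure. Firing frequency, averaged across active electrodes, is integrated as area under the curve over four recording days, referenced to DMSO.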
A short description of experiment [8]: CCTE_Shafer_MEA_dev_per_burst_spike_percent: CCTE's Neural Network Formation Assay for Percent of Spikes in a Burst, Shafer Lab (AID 2284032; active = hit-call score of the fitted dose curve at least 0.9, where 1 is the maximum; inactive = score below 0.9;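 as to AC50: fitted as a decrease in burst spike percentage below DMSO baseline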). In a few lines: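 Rat primary cortical neurons on 16-electrode MEA wells, dosed from plating day 0 for 12 days with renewal on DIV 5 and 9; spikes-in-bursts percentage averaged over bursting electrodes, collapsed as AUC across days 5, 7, 9, 12; loss direction versus DMSO.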

A short description of experiment [9]: CCTE_Shafer_MEA_dev_bursting_electrodes_number: CCTE's Neural Network Formation Assay for Number of Bursting Electrodes, Shafer Lab (AID 2284043).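 As to AC50: potency is for loss of bursting electrodes relative to DMSO.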 In a few lines: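 Read-out is the per-well number of electrodes bursting at least once every 2 minutes, recorded on days 5, 7, 9 and 12 and collapsed by trapezoidal area under the curve. Cultures were primary rat cortical neurons on MEA plates, treated continuously from plating.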

Sequence of Estrogen receptor (Homo sapiens) (P03372 whole entry, looked up): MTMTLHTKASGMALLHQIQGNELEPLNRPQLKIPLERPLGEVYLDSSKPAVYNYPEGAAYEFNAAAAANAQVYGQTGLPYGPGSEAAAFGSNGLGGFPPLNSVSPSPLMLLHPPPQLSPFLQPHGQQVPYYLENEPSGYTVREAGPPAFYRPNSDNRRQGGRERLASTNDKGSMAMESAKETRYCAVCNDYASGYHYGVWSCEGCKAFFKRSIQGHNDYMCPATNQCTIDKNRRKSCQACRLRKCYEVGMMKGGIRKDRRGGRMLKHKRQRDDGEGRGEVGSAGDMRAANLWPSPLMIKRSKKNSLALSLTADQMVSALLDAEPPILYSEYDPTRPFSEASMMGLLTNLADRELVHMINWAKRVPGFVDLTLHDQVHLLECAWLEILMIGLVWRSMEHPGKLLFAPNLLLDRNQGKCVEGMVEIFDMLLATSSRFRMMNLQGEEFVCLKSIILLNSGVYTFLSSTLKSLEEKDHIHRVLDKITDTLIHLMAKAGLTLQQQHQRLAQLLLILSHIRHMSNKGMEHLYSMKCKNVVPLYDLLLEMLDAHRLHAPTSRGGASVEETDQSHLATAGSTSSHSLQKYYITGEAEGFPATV

Take `CCOc1cccc(C2(N3CCN(c4ccccc4)CC3)CCC(C)CC2)c1` (stereo not drawn): the compound was classed as inactive in [1], in experiment [2], in experiment [3], in [4] and in [5].
One may read the AC50 as the concentration giving half of the maximal activity seen. `Cc1cc(N=Nc2ccccc2C)ccc1N`: the AC50 in [6] was 28.7 µM (active); in [2] it was 107 µM (active); in experiment [4], 103 µM (active).
On to `Cc1cccc(N)c1N`, for which the compound was classed as inactive in [4].
`C1=Cc2cccc3cccc1c23`: the compound was called inactive in experiment [7], in experiment [8] and in experiment [9].
Regarding `CCCCCCCCOC(=O)c1ccc(C(=O)OCCCCCCCC)c(C(=O)OCCCCCCCC)c1`, the outcome in [2] and in [4] was inactive.
For `Nc1ccc(Oc2ccc(N)cc2)cc1`, in experiment [2], the outcome was inactive.
With `CN(C)[C@@H]1C(=O)C(C(N)=O)=C(O)[C@@]2(O)C(=O)C3=C(O)c4c(O)cccc4[C@@](C)(O)[C@H]3C[C@@H]12`, the result in [7], in [8], in [2] and in experiment [9] was inactive. The AC50 in experiment [4] was 103 µM (active).
Consider `CCCCCCCCn1sccc1=O`, for which the AC50 in [6] is 6.04 µM (active); in experiment [2], 196 µM (active); in experiment [4], 93.9 µM (active); in experiment [5], 14 µM (active).
`CCNS(=O)(=O)C(F)(F)C(F)(F)C(F)(F)C(F)(F)C(F)(F)C(F)(F)C(F)(F)C(F)(F)F`: the compound was called inactive in experiment [7] and in experiment [2]. Further, the AC50 is 15 µM (active) and 3.54 µM (active) in [8]; 15 µM (active) and 2.98 µM (active) in experiment [9].
On to `O=[N+]([O-])c1ccc(Oc2ccc(Cl)cc2Cl)cc1`, for which the AC50 in [6] was 10.9 µM (active). The outcome in experiment [2] and in experiment [4] was inactive.
Take `Cc1ccc([N+](=O)[O-])cc1`: the call in experiment [1], in experiment [2], in experiment [3], in experiment [4] and in experiment [5] was inactive.
On to `Nc1ccc(Cl)cc1N`, for which the call in experiment [4] was inactive.
On to `OCCOCCO`, for which the call in [1], in experiment [7], in experiment [8], in experiment [2], in [3] and in experiment [4] was inactive. In addition, in experiment [9], the result was inactive.
Take `CCOC(=O)[C@]1(c2ccccc2)Oc2ccccc2[C@@H]1N`: the result in experiment [2] and in experiment [4] was inactive.
Turning to `O=C(Nc1ccccc1)c1ccccc1I`, the AC50 in experiment [1] was 38.4 µM (active); in [3], 23.7 µM (active); in experiment [5], 6.87 µM (active). Also, in [4], the outcome was inactive.
Regarding `CNC(=O)Oc1cccc2c1OC(C)(C)C2`, the AC50 in [1] was 100 µM (active); in experiment [8], 15.5 µM (active); in experiment [3], 53.8 µM (active); in [5], 45.4 µM (active); in experiment [9] it was 15 µM (active) and 76.8 µM (active). In addition, the result in experiment [7], in experiment [8] and in experiment [4] was inactive.
Consider `CN(C)C(=O)Nc1ccc(Cl)cc1`, for which the call in experiment [2] and in [4] was inactive.
In the case of `O=C1CCCO1`, in experiment [2], the call was inactive.
Regarding `Oc1ccc2ccc3cccc4ccc1c2c34`, the AC50 in experiment [2] was 88.4 µM (active). Further, the call in [4] was inactive.
`[O-][Cl+]O`: the outcome in experiment [1], in [7], in experiment [8], in [2], in [3] and in [4] was inactive. In addition, the result in experiment [5] was inactive.
Regarding `COP(=S)(OC)SCN1C(=O)c2ccccc2C1=O`, the AC50 is 83.2 µM (active) in [7]; 32.8 µM (active) and 51.5 µM (active) in experiment [8]; 32.6 µM (active) and 51.5 µM (active) in [9]. Also, the compound was called inactive in experiment [7].
Regarding `Nc1cc(Cl)cc(C(=O)O)c1Cl`, the compound was called inactive in experiment [7], in [8] and in [9].
Turning to `c1ccc(N=Nc2ccccc2)cc1`, the outcome in [6], in [2] and in experiment [4] was inactive.
With `Cc1ccc(N)c(N)c1`, the AC50 in [6] is 20 µM (active). Moreover, the compound was classed as inactive in [2] and in experiment [4].

Values taken from PubChem BioAssay (EPA / NIEHS).
